Source: PubChem BioAssay (Tox21)
Results filed as inconclusive are left out. Activity calls are given as the source filed them. Unless noted, calls follow the shape of the full dose curve.

Tests used:
[1] = target: Thyrotropin receptor (Homo sapiens) (UniProt P16473); test: qHTS assay to identify small molecule agonists of the thyroid stimulating hormone receptor (TSHR) signaling pathway (AID 1224843); also: nearly all actives have a fitted effect of over 45% in size
In short: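 Compounds are titrated over 15 concentrations, in triplicate, onto TSHR-HEK293 cells seeded at 800/well. Plates sit 30 min at room temperature before cAMP-d2 and anti-cAMP cryptate are added; signal is read after a further hour.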

[2] = qHTS assay to identify small molecule agonists of the hypoxia (HIF-1) signaling pathway - cell viability counter screen (AID 1224844); also: nearly all actives have a fitted effect of over 50% in size; also: potency is read from the fitted curve at half-maximal effect
In short: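 Cytotoxicity measured by CellTiter-Glo ATP luminescence in the wells also read for beta-lactamase signal. Cells were HRE-bla ME-180 (2,000/well, 0.5% dialyzed FBS), exposed to compounds for 17 h at 37C.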

[3] = qHTS assay to identify small molecule agonists of the hypoxia (HIF-1) signaling pathway (AID 1224846; active = well fitted activation curve with a large enough effect in the signal ratio in the repeat runs, not every such curve was filed as active; the % refers to the signal ratio)
In short: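 Compounds added to ME-180 cells carrying hypoxia-response-element beta-lactamase reporter (0.5% dialyzed FBS, 5 h preplating), 17 h at 37C; agonist activity detected by CCF4-AM B/G FRET read-out.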

[4] = qHTS assay to identify small molecule agonists of H2AX - cell viability counter screen (AID 1224847); also: top concentration of the series differs between compounds; nearly all actives have a fitted effect of over 30% in size
In short: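 Cells plated first: CHO-K1, 1000 per well in 10% FBS medium, incubated overnight at 37C. Then 15-point compound titration added (final DMSO 0.76%) for 3 hr. Finally CellTiter-Glo added and luminescence read.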

[5] = qHTS assay to identify small molecule antagonists of the estrogen related receptor (ERR) signaling pathway from Tox21 library (AID 1224848; active = well fitted curve in the direction sought with a large enough effect in the repeat runs; an effect the other way counts as inactive or inconclusive; also: nearly all actives have a fitted effect of over 50% in size; also: potency is read from the fitted curve at half-maximal effect)
In short: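 First, 2,000 ERR cells per well were plated and held 6 h at 37 C/5% CO2. Next, compounds in DMSO were pinned in and left 18 h at 37 C. Finally, ONE-Glo was added and luminescence read after 30 min at room temperature.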

[6] = qHTS assay to identify small molecule agonists of the estrogen related receptor (ERR) signaling pathway from Tox21 library (AID 1224849); settings: ERR reporter cell line, ONE-Glo luciferase, 18 h; at 92.4 µM (top of the series) unless noted; also: nearly all actives have a fitted effect of over 15% in size
In short: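 Luminescent agonist read-out (One-Glo, 30-minute room-temperature incubation) following 18-hour compound treatment at 37 C of the ERR cell line, which had been plated 6 hours before dosing.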

[7] = qHTS RealTime-Glo MT Cell Viability Assay in HepG2 cells - 24 hour (AID 1224867; active = well fitted curve in the direction sought with a large enough effect in the repeat runs; an effect the other way counts as inactive or inconclusive; also: nearly all actives have a fitted effect of over 50% in size)
In short: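 Cells + NanoLuc/prosubstrate dispensed (600 cells/well) → 5 h at 37 C/5% CO2 → compounds in DMSO transferred → 40 h incubation at 37 C, luminescence read at 0, 8, 16, 24, 32, 40 h.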

[8] = qHTS RealTime-Glo MT Cell Viability Assay in HEK293 cells - 32 hour (AID 1224868; active = well fitted curve in the direction sought with a large enough effect in the repeat runs; an effect the other way counts as inactive or inconclusive; also: nearly all actives have a fitted effect of over 50% in size; also: potency is read from the fitted curve at half-maximal effect)
In short: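 Tox21 10K qHTS, HEK293, 600 cells/well, RealTime-Glo reagent co-dispensed with cells; 5 h preincubation, compound by pintool, 37 C, luminescence at 0–40 h.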

[9] = qHTS assay to identify small molecule agonists of H2AX (AID 1224845; active = well fitted activation curve with a large enough effect in the signal ratio in the repeat runs, not every such curve was filed as active; the % refers to the signal ratio)
In short: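 Wild-type CHO-K1 cells plated overnight, then exposed 3 hr at 37C to compounds at 15 concentrations (0.76% DMSO). Lysed, then HTRF anti-pH2AX(S139)-cryptate/anti-H2AX-d2 detection after 24 hr at room temperature; emissions 665 and 620 nm.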

[10] = A CellTox Green Cytotoxicity Assay to monitor cytotoxicity in HEK293 cells - 0 hour (AID 1224869; active = well fitted curve in the direction sought with a large enough effect in the repeat runs; an effect the other way counts as inactive or inconclusive; also: nearly all actives have a fitted effect of over 50% in size)
In short: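 Fluorescence from a DNA-binding dye excluded by viable cells was measured repeatedly in the same HEK293 wells (600 cells/well) during continuous compound exposure at 37 C. Each assay gives one read point: 0, 8, 16, 24, 32 or 40 h.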
% is scaled to controls: 0 for no effect and ±100 for the full control effect.

Thyrotropin receptor (Homo sapiens), sequence (P16473 whole entry, looked up): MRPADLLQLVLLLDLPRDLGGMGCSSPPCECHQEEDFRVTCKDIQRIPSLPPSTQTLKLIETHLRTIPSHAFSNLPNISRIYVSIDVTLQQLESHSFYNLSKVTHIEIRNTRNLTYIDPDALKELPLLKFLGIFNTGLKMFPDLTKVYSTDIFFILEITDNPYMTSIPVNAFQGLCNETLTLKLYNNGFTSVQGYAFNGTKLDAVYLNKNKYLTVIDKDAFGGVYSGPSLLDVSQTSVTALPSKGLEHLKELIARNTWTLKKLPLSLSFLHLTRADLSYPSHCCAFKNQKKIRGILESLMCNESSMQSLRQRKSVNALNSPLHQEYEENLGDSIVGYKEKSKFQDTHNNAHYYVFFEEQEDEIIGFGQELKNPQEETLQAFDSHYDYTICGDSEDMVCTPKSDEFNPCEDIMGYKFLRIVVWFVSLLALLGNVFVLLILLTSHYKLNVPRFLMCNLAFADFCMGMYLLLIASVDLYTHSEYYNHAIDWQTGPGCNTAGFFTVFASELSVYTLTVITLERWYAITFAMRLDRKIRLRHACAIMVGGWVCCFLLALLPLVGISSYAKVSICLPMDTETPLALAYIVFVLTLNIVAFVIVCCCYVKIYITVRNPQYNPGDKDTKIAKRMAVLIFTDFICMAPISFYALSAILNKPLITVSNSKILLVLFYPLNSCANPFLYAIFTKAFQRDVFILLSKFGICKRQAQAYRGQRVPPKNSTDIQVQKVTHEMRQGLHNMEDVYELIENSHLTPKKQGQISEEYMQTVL

O=S1OCCO1
inactive: Potency [1] | Potency [2] | outcome [3] | Potency [4] | Potency [5] | activity change, positive = activation [6] 6.2% | Potency [7] | Potency [8]

COCc1c(C(C)C)nc(C(C)C)c(/C=C/[C@@H](O)C[C@@H](O)CC(=O)O)c1-c1ccc(F)cc1
inactive: Potency [1] | Potency [2] | Potency [9] | outcome [3] | Potency [4] | Potency [10]

Cc1ccc(S(=O)(=O)NC2CCCCC2)cc1
active: Potency [5] 27.1 µM
inactive: Potency [1] | Potency [2] | Potency [9] | outcome [3] | activity change, positive = activation [6] -34.7% | Potency [7] | Potency [10]

C[N+]1(C)CCC(=C(c2ccccc2)c2ccccc2)CC1
inactive: Potency [1] | Potency [2] | Potency [9] | Potency [4] | Potency [5] | activity change, positive = activation [6] -2% [at 42.5 µM] | Potency [7] | Potency [8] | Potency [10]

O=C(O)C(Cc1cc(I)c(O)c(I)c1)c1ccccc1 (configuration not stated)
inactive: Potency [1] | Potency [2] | Potency [9] | Potency [4] | Potency [7] | Potency [8]

O=C1NCCN1
inactive: Potency [1] | Potency [2] | outcome [3] | Potency [4] | Potency [5] | activity change, positive = activation [6] 2.98% | Potency [7] | Potency [8] | Potency [10]

CCCCN(CCCC)CCCOC(=O)c1ccc(N)cc1
inactive: Potency [1] | Potency [2] | Potency [9] | Potency [4] | Potency [7] | Potency [8] | Potency [10]

CCCCCCOC(=O)C(C)C
inactive: Potency [1] | Potency [2] | outcome [3] | Potency [4] | Potency [5] | activity change, positive = activation [6] 7.77% | Potency [7] | Potency [8] | Potency [10]

O=C(CCCN1CCC(O)(c2ccc(Br)cc2)CC1)c1ccc(F)cc1
inactive: Potency [1] | Potency [2] | Potency [9] | Potency [4] | Potency [10]
active: Potency [8] 9.52 µM

COC(OC)(C(=O)c1ccccc1)c1ccccc1
inactive: Potency [1] | Potency [2] | Potency [9] | outcome [3] | Potency [5] | activity change, positive = activation [6] -3.37% | Potency [7] | Potency [8] | Potency [10]

COc1ccc(CCC(=O)c2c(O)cc(O[C@@H]3O[C@H](CO)[C@@H](O)[C@H](O)[C@H]3O[C@@H]3O[C@@H](C)[C@H](O)[C@@H](O)[C@H]3O)cc2O)cc1O
inactive: Potency [1] | Potency [2] | outcome [3] | Potency [4] | Potency [5] | activity change, positive = activation [6] 1.69% | Potency [7] | Potency [8] | Potency [10]

O=C(O)Cc1ccc(-c2ccccc2)cc1
inactive: Potency [1] | Potency [2] | Potency [9] | Potency [4] | Potency [5] | activity change, positive = activation [6] 1.1% [at 42.5 µM] | Potency [7] | Potency [8] | Potency [10]

C=CCNc1nc(NCC=C)nc(N2CCN(C(c3ccc(F)cc3)c3ccc(F)cc3)CC2)n1
inactive: Potency [1] | Potency [2] | Potency [9] | outcome [3] | Potency [7] | Potency [8] | Potency [10]

CN(C(=O)C(Cl)Cl)c1ccc(OC(=O)c2ccco2)cc1
inactive: Potency [1] | Potency [2] | Potency [9] | Potency [4] | Potency [7] | Potency [8] | Potency [10]

CN1CCCN=C1/C=C/c1cccs1
inactive: Potency [1] | Potency [2] | Potency [9] | Potency [4] | Potency [7] | Potency [8]

O=C(O)c1cccnc1C(=O)O
inactive: Potency [1] | Potency [2] | Potency [9] | Potency [4] | Potency [7] | Potency [8] | Potency [10]

CC(=O)[C@H]1CC[C@H]2[C@@H]3C[C@H](C)C4=CC(=O)CC[C@]4(C)[C@H]3[C@@H](O)C[C@]12C
active: Potency [5] 26.6 µM
inactive: Potency [1] | Potency [2] | outcome [3] | Potency [4] | activity change, positive = activation [6] -35.5% [at 42.5 µM] | Potency [7] | Potency [10]

CCn1cc(C(=O)O)c(=O)c2cc(F)c(N3CCNCC3)nc21
inactive: Potency [1] | Potency [2] | Potency [9] | Potency [4] | Potency [7] | Potency [8] | Potency [10]

NC(=O)N(O)[C@@H]1COc2cc(OCc3ccccc3)ccc21
inactive: Potency [1] | Potency [2] | Potency [9] | outcome [3] | Potency [4] | Potency [7] | Potency [10]

O=C(CCCCCCC(=O)Nc1ccccc1)NO
active: Potency [2] 1.69 µM | Potency [8] 2.39 µM
inactive: Potency [1] | Potency [9] | outcome [3] | Potency [4] | Potency [10]

CCn1nc(C)c2c1C(=O)NCC(c1ccc(O)cc1)=N2
inactive: Potency [1] | Potency [2] | Potency [9] | outcome [3] | Potency [7] | Potency [8] | Potency [10]

CCN(Cc1cccc(S(=O)(=O)O)c1)c1ccc(C(=C2C=CC(=[N+](CC)Cc3cccc(S(=O)(=O)[O-])c3)C=C2)c2ccccc2)cc1
inactive: Potency [1] | Potency [2] | outcome [3] | Potency [4] | Potency [5] | activity change, positive = activation [6] 1.85% [at 42.5 µM] | Potency [7] | Potency [8] | Potency [10]

CC(COc1ccc(C(C)(C)C)cc1)OS(=O)OCCCl (configuration not stated)
active: Potency [2] 1.75 µM | Potency [5] 0.614 µM
inactive: Potency [1] | outcome [3] | Potency [4] | activity change, positive = activation [6] -72.8% | Potency [7] | Potency [10]

O=C(OCCOCCO)c1ccccc1Nc1cccc(C(F)(F)F)c1
inactive: Potency [1] | Potency [2] | Potency [9] | outcome [3] | Potency [7] | Potency [10]

CCc1cccc(N(C)C(N)=Nc2cccc3ccccc23)c1
inactive: Potency [1] | Potency [2] | Potency [9] | outcome [3] | Potency [7] | Potency [10]

CCC(C(=O)OCCN(CC)CC)c1ccccc1 (configuration not stated)
inactive: Potency [1] | Potency [2] | Potency [9] | Potency [4] | Potency [7] | Potency [8] | Potency [10]

O=C(NCCCN1CCOCC1)c1ccc(Cl)cc1
inactive: Potency [1] | Potency [2] | outcome [3] | Potency [4] | Potency [5] | activity change, positive = activation [6] 11.6% [at 42.5 µM] | Potency [7] | Potency [8] | Potency [10]

CC(=N\O)/C(C)=N/O
inactive: Potency [1] | Potency [2] | Potency [9] | Potency [4] | Potency [7] | Potency [8] | Potency [10]

CCC(Cc1ccccc1)(C(=O)c1ccc(N2CCOCC2)cc1)N(C)C (configuration not stated)
active: Potency [5] 17.2 µM
inactive: Potency [1] | Potency [2] | outcome [3] | activity change, positive = activation [6] -33.5% | Potency [7] | Potency [10]
